In PubChem BioAssay (NCI):
Compounds without any hit were thinned out: in the full panel of roughly 79,000, 15% have a hit. No stated cut-off is given here; in the data, active means growth inhibition above about 70%; inactive means the rest.

Key:
[1] = NCI Yeast Anticancer Drug Screen. Data for the rad50 strain (AID 155);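 further: 0% = growth of vehicle-only cultures of the same strain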; conditions: S. cerevisiae rad50 strain growth inhibition; at 50.0 µM; hits give high values
Summary of the method: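 A DNA repair-deficient yeast mutant serves as the test organism; compound-induced growth inhibition is calculated against vehicle-treated cells.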

[2] = NCI Yeast Anticancer Drug Screen. Data for the mec2-1 strain (AID 157); conditions: S. cerevisiae mec2-1 strain, at 50.0 µM, hits give high values
Summary of the method: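 Growth inhibition is read against vehicle-treated controls after compound exposure of the mec2-1 yeast strain, which is defective in DNA damage repair or cell cycle control.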

[3] = NCI Yeast Anticancer Drug Screen. Data for the sgs1 mgt1 strain (AID 161);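 further: 0% = growth of cultures given vehicle only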; conditions: S. cerevisiae sgs1 mgt1 strain, at 50.0 µM, hits give high values
Summary of the method: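 This yeast growth screen uses a strain with defined DNA-repair lesions; compound-treated growth is compared with vehicle-treated growth.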

[4] = NCI Yeast Anticancer Drug Screen. Data for the cln2 rad14 strain (AID 165);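 further: 0% = growth equal to vehicle treated cultures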; conditions: S. cerevisiae cln2 rad14 strain, at 50.0 µM, hits give high values
Summary of the method: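 Growth inhibition, relative to vehicle-treated controls, is the read-out. The test organism is a yeast strain with defined genetic alterations, cln2 rad14.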

[5] = NCI Yeast Anticancer Drug Screen. Data for the bub3 strain (AID 167); conditions: S. cerevisiae bub3 mutant strain, at 50.0 µM, hits give high values
Summary of the method: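 Inhibition values come from growth of compound-treated mutant yeast normalised to vehicle-treated controls.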

[6] = NCI Yeast Anticancer Drug Screen. Data for the mlh1 rad18 strain (AID 175); conditions: S. cerevisiae mlh1 rad18 strain growth inhibition; at 50.0 µM; hits give high values
Summary of the method: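 Cells of a genetically altered yeast strain, deficient in DNA damage repair, were treated with compound. Their growth was then compared with that of vehicle-treated cultures to give inhibition.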

Measured: growth inhibition

CS(=O)(=O)OCCC(COS(C)(=O)=O)NC(=O)c1ccccc1 (stereo not given)
inactive: [1] -3.75% | [2] -8.95% | [3] -2.85% | [4] -18.1% | [5] -10.3% | [6] -4.95%

CC1(C)CC(=O)OC/C=C\CC(Cc2ccccc2)C(=O)C1 (stereo not given)
inactive: [1] 4.6% | [2] 15.2% | [3] -12.3% | [4] 6.8% | [5] 12.2% | [6] 1.9%

COc1cccc2c1OC(=O)C(S(=O)(=O)c1ccccc1)C2 (stereo not given)
inactive: [1] -7.8% | [2] -3.95% | [3] 5.5% | [4] -37.5% | [5] -7.25% | [6] -3.65%

O=c1c2cc(S(=O)(=O)Nc3ccccc3Cl)ccc2ncn1NS(=O)(=O)c1ccc(Br)cc1
inactive: [1] 35.2% | [2] 1.8% | [3] 31.9% | [4] -0.4% | [5] 19.5% | [6] 23.9%

O=C1OC(=O)C2=C1CCC2
inactive: [1] -5% | [2] -14.1% | [3] -20.4% | [4] 13.3% | [5] 3.85% | [6] -12.4%

CCCCn1cnc2c(=S)nc[nH]c21
inactive: [1] -2.7% | [2] -1.9% | [3] -6.35% | [4] -11.6% | [5] -1% | [6] -0.95%

Cc1cc(O)c(C(C)C)cc1CN1CCCCC1
inactive: [1] 0% | [2] -25.1% | [3] -14.2% | [4] 0.15% | [5] -2.85% | [6] -3.3%

O=C(Cc1ccccc1)c1ccccc1C(=O)NCc1ccccc1
inactive: [1] -5.8% | [2] -3.45% | [3] 1.1% | [4] -66.5% | [5] 14.9% | [6] -7.1%

COC(=O)CCC(=O)c1ccc2c(c1)CC1(C2)Cc2ccc(C(=O)CCC(=O)OC)cc2C1
inactive: [1] -1.45% | [2] -30.6% | [3] -22.4% | [4] 5.35% | [5] -20.1% | [6] 2.9%

COC(=O)c1ccccc1OC(=S)N(C)C
inactive: [1] -8.75% | [2] -11.4% | [3] -8.45% | [4] -29.1% | [5] 0.75% | [6] -17.4%

O=Cc1ccc2ccccc2c1
inactive: [1] 33.5% | [2] -12% | [3] -7.45% | [4] -57.5% | [5] 16.8% | [6] 30.8%

CC(=O)N/N=C1/NN(C(C)=O)C2(S1)C(=O)Nc1ccc(C)cc12 (stereo not given)
inactive: [1] -4.15% | [2] 38.8% | [3] 40.1% | [4] 28.8% | [5] 24.8% | [6] 7.7%

O=c1[nH]c(Nc2cccc(CO)c2)nc2nc[nH]c12
inactive: [1] 5.35% | [2] -11% | [3] -25.8% | [4] 0.9% | [5] -15.7% | [6] -26.4%

NNC(=O)c1oc2ccccc2c1CN(CCO)CCO
inactive: [1] 3.75% | [2] -2.4% | [3] 3.45% | [4] -2.45% | [5] -1.15% | [6] -5.1%

CC(=O)OCC1OCOC2C(COC(C)=O)OCOC12 (stereo not given)
inactive: [1] 3.55% | [2] 2.6% | [3] -8.15% | [4] -24.4% | [5] 3.85% | [6] -8.5%

CCCCCCCCCCCCCCCCSC1=C(Cl)C(=O)C(OC)=C(OC)C1=O
inactive: [1] 25.6% | [2] -4.7% | [3] 21.1% | [4] -26% | [5] 0.25% | [6] 9.4%

Cc1ccc(/C(O)=C/C(=O)C(=O)NN=C(c2ccccc2)c2ccccc2)cc1
inactive: [1] 5.9% | [2] -11.9% | [3] 26.8% | [4] 4.85% | [5] 20.3% | [6] -1.85%

COc1cc(C(c2ccc3c(c2)OCO3)C2SCCCS2)cc(OC)c1OC (stereo not given)
inactive: [1] 25.2% | [2] 13.7% | [3] 21% | [4] 6.6% | [5] -12% | [6] 37.9%

CC1OC(C)(c2ccc(Cl)cc2)OCC1(C)C (stereo not given)
inactive: [1] -2.45% | [2] -1.15% | [3] 2.5% | [4] -26.6% | [5] 17.8% | [6] 16.9%

N=C1C(O)C2(I)c3ccccc3N3C(=N)C(O)C4c5ccccc5N1C4C32 (stereo not given)
inactive: [1] 5.55% | [2] 2.85% | [3] -38.5% | [4] -5.8% | [5] -29.4% | [6] 8.95%

CCN(CC)CC(=O)N1CCc2c([nH]c3ccccc23)C1c1cccnc1 (stereo not given)
inactive: [1] -40.1% | [2] -21.4% | [3] -11.6% | [4] -5.95% | [5] -35.5% | [6] -34.5%

O=C(O)c1c(Br)c(Br)c(Br)c(Br)c1C(=O)Nc1ccc([N+](=O)[O-])cc1
inactive: [1] -14.6% | [2] 2.65% | [3] 3.35% | [4] 4.75% | [5] 3.15% | [6] -1.05%

CCCCCC(CCCC)OC(=O)Nc1ccccc1 (stereo not given)
inactive: [1] -4.35% | [2] 7.85% | [3] 10% | [4] -7% | [5] -1.15% | [6] 4.6%

COc1ccc(-c2cc(=O)c3cc(C)c(C)c(C(=O)O)c3o2)cc1
inactive: [1] -10.5% | [2] -2.95% | [3] -5.4% | [4] 10.8% | [5] -8.7% | [6] 0.75%

CC(C)CNC(=O)/C=C/c1ccc2c(c1)OCO2
inactive: [1] 13.5% | [2] -19.1% | [3] -1.4% | [4] 3.4% | [5] 6.45% | [6] -15.1%

COC(=O)c1nc(N)nc(C(=O)OC)c1C(=O)c1cc(Cl)ccc1Cl
inactive: [1] -8.35% | [2] -7.9% | [3] -1.25% | [4] -18.2% | [5] -6.3% | [6] -5.65%

Cc1ccc(-n2c(=S)n(-c3ccccc3C)c3nc4ccccc4nc2/c3=N\Nc2ccccc2)cc1
inactive: [1] -6.85% | [2] 3.5% | [3] -14.8% | [4] -16.1% | [5] 1.3% | [6] -22.1%

COC(=O)c1c(C)cc(OC(=O)c2c(C)cc(OC)c(C)c2OC)c(C)c1O
inactive: [1] 14.6% | [2] 3.5% | [3] -2.15% | [4] 10.4% | [5] -0.65% | [6] 4.65%

Cc1cc(N2CCOCC2)nc2ccc(Cc3ccc4nc(N5CCOCC5)cc(C)c4c3)cc12
inactive: [1] 13.5% | [2] -10.2% | [3] -32.2% | [4] -24.2% | [5] -4.65% | [6] -4.4%

CC12CCC(C1)C(C)(C)/C2=N\O (stereo not given)
inactive: [1] -16.2% | [2] -13.8% | [3] 2.55% | [4] 4.85% | [5] 0.05% | [6] 2.65%

NC(N)=NC(=S)Nc1ccc(Cl)cc1
inactive: [1] 21.6% | [2] 1.6% | [3] 7.55% | [4] -4% | [5] -15.7% | [6] 31.1%

CCOC(SCC)C(O)C(O)C(O)C(O)CO (stereo not given)
inactive: [1] -1.9% | [2] -4.2% | [3] 20.4% | [4] -14.7% | [5] -7.8% | [6] -21.6%

CCCCCCCCCC(=O)OCCCC(CCCOC(=O)CCCCCCCCC)OC(=O)CCCCCCCCC
inactive: [1] -19.9% | [2] -6.85% | [3] -6.25% | [4] -23.9% | [5] -16.4% | [6] -26.6%

CCOC(=O)C(NC(=S)Cc1ccccc1)C(=O)OCC
inactive: [1] 10.1% | [2] -2.85% | [3] -4.8% | [4] -5.7% | [5] 9.75% | [6] -0.35%

COc1ccc2c(c1CCl)C(=O)OC2
inactive: [1] 13.6% | [2] -9.1% | [3] -2.05% | [4] -20.6% | [5] 12.2% | [6] -1.05%

CC(=O)c1ccc(OC(=O)Nc2ccc(C)cc2)cc1
inactive: [1] -2.25% | [2] 27.3% | [3] 17.8% | [4] -6.2% | [5] 26.5% | [6] 15.6%

COc1cc(C(=O)C(C)Br)cc(OC)c1OC (stereo not given)
inactive: [1] 3.1% | [2] 46.1% | [3] 64.9% | [4] -23% | [5] 68.2% | [6] 62.4%

O=c1[nH]cnc2nn(C3OC(CO)C(O)C3O)cc12 (stereo not given)
inactive: [1] -20.4% | [2] 12.9% | [3] -6.85% | [4] -5.65% | [5] 9.25% | [6] -18.9%

COCC(C)(CO)CC(C)CO (stereo not given)
inactive: [1] -13% | [2] -25.8% | [3] -0.15% | [4] -42% | [5] -7.1% | [6] -1.4%

CCCCCC/C=C/CCCCCCCc1cccc(OC)c1 (tested in a mixture with another compound)
inactive: [1] 3.85% | [2] -5.9% | [3] 3.6% | [4] -14.7% | [5] 1.25% | [6] 12.1%
